Values joined by “and” are separate entries in the source; they are usually repeats but may differ in a detail not shown here. Equal entries are not always repeated. Inconclusive results are not listed. Unmarked numbers belong to inactive results. Active and inactive are the calls of the source. Calls follow the shape of the dose curve; as a rule, active = well fitted inhibition curve with a large enough effect; inconclusive = small, poorly fitted or top-dose-only effect; inactive = flat fitted curve, though single readings scatter.

Among the data in PubChem BioAssay (NCATS) are outcome, max response and Potency values, retold here.

Assay in all cases: Cytotoxic Profiling of Annotated Libraries Using Quantitative High-Throughput Screening (AID 1296008); also: nearly all actives have a fitted effect of over 60% in size
Conditions in all cases: Five cell lines viability, CellTiter-Glo ATP luminescence, 48-72 h; max response: active compounds read low

One experiment relates to CRL-7250. The method in brief:
(§1)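 Compounds were pin-transferred onto cells and incubated 48 or 72 hr at 37 degree Celsius, 95% humidity. CellTiter-Glo was added, plates sat 10 min at room temperature, then ATP-coupled luminescence was imaged as the viability read-out.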

In another experiment the test system is HEK293. Summed up: as §1
In the next experiment the test system is HaCat. Summed up:
as §1

Another experiment has as its system KB-3-1. Summed up: as §1
For the next experiment, the system named is NIH3T3. The method in brief:
as §1
% is scaled to controls: 0 for no effect and ±100 for the full control effect; potency is read from the fitted curve at half-maximal effect.

`CC1(C)CCC[C@@]2(C)[C@H]1[C@H](O)C=C1COC(=O)[C@@]12O`: the result in the experiment on CRL-7250, in the experiment on HEK293 and with HaCat was inactive. Also, the results for the max response in the experiment on KB-3-1 and with NIH3T3 were 4.4% and 2.05%, respectively.
For the molecule `C[C@H]1[C@H](C)CC[C@]2(C(=O)O)CC[C@]3(C)C(=CC[C@@H]4[C@@]5(C)C[C@@H](O)[C@H](O)[C@@](C)(CO)[C@@H]5CC[C@]43C)[C@H]12`, the results for the max response in the experiment with CRL-7250 and in the experiment with NIH3T3 were 0.188% and 4.85%, respectively. In addition, the result in the experiment with HEK293, with HaCat and in the experiment on KB-3-1 was inactive.
Turning to `COc1cc2c(cc1O)C1(Cc3ccc4c(c3C1=O)OCO4)N(C)CC2` (stereo not given), the max response was 3.99% in the experiment on CRL-7250 and 1.1% in the experiment on KB-3-1. For the same molecule, the molecule was classed as inactive in the experiment with HEK293, in the experiment on HaCat and with NIH3T3.
For the molecule `OCc1ccccc1O[C@@H]1O[C@H](CO)[C@@H](O)[C@H](O)[C@H]1O`, the max response with CRL-7250 was -0.323%; in the experiment with HaCat, -0.335%; in the experiment with KB-3-1, 6.41%; with NIH3T3 it was -2.31%. The call in the experiment with HEK293 was inactive.
For `C/C(=C/CCC(CO)C1CCC2(C)C3CCC4C(C)(C)C(OC5OC(CO)C(O)C(O)C5O)CC(O)C45CC35CCC12C)COC1OC(CO)C(O)C(O)C1O` (stereo not given), the molecule was called inactive in the experiment with CRL-7250 and in the experiment on HEK293. For the same molecule, the values for the max response in the experiment with HaCat, in the experiment on KB-3-1 and with NIH3T3 were -8.45%, -1.63% and 0.608%, respectively.
As for `CC(=O)OC[C@@]12[C@H](O)C[C@]3(C)C(=CCC4[C@@]5(C)CC[C@H](O[C@@H]6O[C@H](C(=O)O)[C@@H](O[C@@H]7O[C@H](CO)[C@@H](O)[C@H](O)[C@H]7O)[C@H](O)[C@H]6O[C@@H]6O[C@H](CO)[C@@H](O)[C@H](O)[C@H]6O)[C@](C)(CO)C5CC[C@]43C)[C@@H]1CC(C)(C)[C@@H](OC(C)=O)[C@@H]2O` (stereo not given in full), the molecule was called inactive with CRL-7250, with HEK293 and in the experiment on HaCat. The max response in the experiment with KB-3-1 was 6.14%; in the experiment with NIH3T3, 0.485%.
For the molecule `COC(=O)[C@H](OC(C)=O)[C@H]1C(C)(C)C(=O)[C@H]2CC3=C4CC(=O)O[C@@H](c5ccoc5)[C@]4(C)CCC3[C@@]1(C)C2=O` (stereo not given in full), the max response with CRL-7250 was -5.81%; in the experiment with HaCat it was -1.64%. Moreover, the outcome with HEK293, in the experiment with KB-3-1 and in the experiment with NIH3T3 was inactive.
Take `CC1CCC2(C(=O)OC3OC(CO)C(O)C(O)C3O)CCC3(C)C(=CCC4C5(C)CC(O)C(O)C(C)(C(=O)O)C5CCC43C)C2C1(C)O` (stereo not given): the max response was 3.23% with CRL-7250 and 1.03% in the experiment with KB-3-1. The molecule was called inactive in the experiment with HEK293, in the experiment on HaCat and with NIH3T3.
As to `C=C[C@H]1[C@H](O[C@@H]2O[C@H](CO[C@@H]3OC[C@](O)(CO)[C@H]3O)[C@@H](O)[C@H](O)[C@H]2O)OC=C2C(=O)OCC[C@H]21`, the call with CRL-7250, in the experiment on HEK293, in the experiment on HaCat, in the experiment on KB-3-1 and with NIH3T3 was inactive.
For `CCS(=O)(=O)N1CCC([C@@H](C)n2c(C)c(C(=O)NCc3c(OC)cc(C)[nH]c3=O)c3ccccc32)CC1`, the molecule was called inactive in the experiment with CRL-7250, in the experiment with HEK293, with HaCat and in the experiment on NIH3T3. In addition, the max response with KB-3-1 was 9.76%.
For `CC(C)C(C#N)O[C@@H]1O[C@H](CO[C@@H]2OC[C@](O)(CO)[C@H]2O)[C@@H](O)[C@H](O)[C@H]1O` (stereo not given in full), the max response with CRL-7250 was 0.582%; in the experiment on KB-3-1, 5.78%; with NIH3T3, 3.22%. Further, the outcome in the experiment with HEK293 and in the experiment on HaCat was inactive.
For the molecule `CC(C)=CCC[C@](C)(O[C@@H]1O[C@H](CO[C@@H]2OC[C@@H](O)[C@H](O)[C@H]2O)[C@@H](O)[C@H](O)[C@H]1O)[C@H]1CC[C@]2(C)[C@@H]1[C@H](O)C[C@@H]1[C@@]3(C)CC[C@H](O[C@@H]4O[C@H](CO)[C@@H](O)[C@H](O)[C@H]4O[C@@H]4O[C@H](CO)[C@@H](O)[C@H](O)[C@H]4O)C(C)(C)[C@@H]3CC[C@]12C`, the molecule was classed as inactive with CRL-7250, with HEK293, in the experiment on KB-3-1 and with NIH3T3. Besides, the max response in the experiment on HaCat was -10.6%.
Turning to `CC1(C)O[C@]23C[C@H]1C[C@H](OC(=O)c1ccoc1)[C@]2(C)[C@@H](OC(=O)c1ccoc1)CCC3(C)O` (stereo not given in full), the max response in the experiment with CRL-7250 was 0.391%; in the experiment on HaCat, 2.39%; in the experiment on KB-3-1 it was 7.96%; in the experiment with NIH3T3 it was -0.102%. Moreover, the call in the experiment on HEK293 was inactive.
For the molecule `CC1CCC2C(C)(C)C(O)CCC2(C)C12Cc1c(O)cc3c(c1O2)C(N)=NC3` (stereo not given), the max response in the experiment with CRL-7250 is -9.29%. Also, the result in the experiment on HEK293, with HaCat, with KB-3-1 and in the experiment on NIH3T3 was inactive.
`C=C/C=C/[C@@H]1OC[C@H](/C=C/C=C/C)[C@H]1O`: the results for the max response in the experiment on CRL-7250, in the experiment with HaCat and with NIH3T3 were -3.1%, -9.46% and -1.27%, respectively. The molecule was classed as inactive in the experiment on HEK293 and in the experiment with KB-3-1.
On to `CC(C)CNC(=O)/C=C/CCCCc1ccc2c(c1)OCO2`, for which the max response with CRL-7250 is -4.34%; in the experiment with KB-3-1 it was 4.53%; in the experiment with NIH3T3 it was -0.808%. For the same molecule, the outcome with HEK293 and in the experiment on HaCat was inactive.
For `CC[C@H](/C=C/[C@@H](C)[C@H]1CC[C@H]2[C@@H]3CC=C4C[C@@H](O)CC[C@]4(C)[C@H]3CC[C@]12C)C(C)C`, the max response in the experiment with CRL-7250 is -4.85%; in the experiment on HaCat it was 0.322%. Moreover, the result with HEK293, with KB-3-1 and with NIH3T3 was inactive.
With `CCCC1=CC2=C(CO1)C(=O)C(C)(OC(=O)c1c(C)cc(OC)cc1O)C(O)C2` (stereo not given), the max response in the experiment with CRL-7250 was -27.1%; with KB-3-1, 0.111%. Besides, the result with HEK293, in the experiment with HaCat and with NIH3T3 was inactive.
Regarding `Cc1nc2c(-c3cnc(N)nc3)nc(N3CCOCC3)nc2n1C(C)C`, the Potency is 291 nM (active) and 7.4 nM (active) in the experiment on CRL-7250; 326 nM (active) and 23.4 nM (active) in the experiment on HEK293; 2.06 µM (active) and 132 nM (active) with HaCat; 461 nM (active) in the experiment on KB-3-1; 1.16 µM (active) and 234 nM (active) in the experiment with NIH3T3.
`COC(=O)C[C@@H]1C(C(=O)O)=CO[C@@H](O[C@@H]2O[C@H](CO)[C@@H](O)[C@H](O)[C@H]2O)/C1=C\COC(=O)/C=C\c1ccccc1`: the values for the max response in the experiment with CRL-7250, with KB-3-1 and in the experiment on NIH3T3 were -11.7%, -0.0915% and -14.1%, respectively. Moreover, the molecule was called inactive in the experiment on HEK293 and with HaCat.
